Results filed as inconclusive are left out. Entries that show only a call come without a potency. Calls of active or inactive are those of the source. Calls come from the whole dose curve; as a rule, active = well fitted inhibition curve with a large enough effect; inconclusive = small, poorly fitted or top-dose-only effect; inactive = no such curve, though single readings can be large or run the other way.

For the assay, the target named is Retinaldehyde dehydrogenase 3 (Homo sapiens) (UniProt P47895). Kind of assay: qHTS for Inhibitors of the Aldehyde Dehydrogenase Family (ALDH1A3) Primary screen (AID 2061315). The following applies: ALDH inhibition qHTS; series mostly up to 56 µM.
For the molecule `CCc1nn2c(=O)c(F)c(N3CCNCC3)nc2s1`, the Potency result was “inactive”.

`CC(=O)O[C@H]1C[C@@H](C)O[C@H]2O[C@@H]3CC4CC[C@@H]5C(CC[C@]6(C)[C@@H](C7=CC(=O)OC7)CC[C@]56O)[C@@]4(C=O)C[C@H]3O[C@]21O` (stereo partly specified): the Potency result is “inactive”.

Turning to `Cc1cccc(NC(=O)N[C@H]2CN(C)c3ccccc3C(c3ccccc3)=N2)c1`, the Potency entry is “inactive”.

For `CCOc1ccc(CCNC(=O)c2ccccc2)cc1OCC`, the Potency entry was “inactive”.

In the case of `COC(=O)c1ccc(O)c2ncc(N3CCN(C)CC3)cc12`, the Potency entry is “inactive”.

As for `COc1cccc(CNc2ccc(S(=O)(=O)Nc3cccc(-c4ccccc4)c3)cc2)c1O`, the Potency entry was “inactive”.

The record behind these values is PubChem BioAssay (NCATS).
